The results in this text go back to publication PMC4552634, “A New Set of Chemical Starting Points with Plasmodium falciparum Transmission-Blocking Potential for Antimalarial Drug Discovery” (PLoS ONE, 2015).

This assay concerns P. falciparum stage V gametocytes. The arrangement: BacTiter-Glo ATP luminescence viability of purified stage V gametocytes in 384-well plates, per cent inhibition versus DMSO. Particulars: 48 h, 5 µM, inhibitor.

As a reminder, the % Inhibition is the drop in the measured response relative to a control, in per cent.

Structures are written as SMILES. Where two headings read alike, the source gives them in different places. Out of some 13,000 compounds screened, about 3,200 (25%) showed an effect of 50% or more. The list shows a part of the results.

For `CCC[C@@H]1CCN[C@H]([C@H](O)c2ccnc3ccc(OC)cc23)C1` [TCMDC-138233], the “% Inhibition” value is recorded as -1.678%.

In the case of `CN1CCC[C@H]1COc1ccc(CN2CC[C@H](NC(=O)c3ccc(Cl)c(Cl)c3)C2)cc1Br` [TCMDC-140285], the “% Inhibition” value came to 31.25%.

As for `Cc1c(C(C)(C)C)ccc2nc(N)nc(N)c12` [TCMDC-137831], the “% Inhibition” value worked out at -39.39%. As for `Cc1cccn2c(=O)c3cc(C(=O)NC(C)c4ccccc4)c(=N)n(CCN4CCOCC4)c3nc12` (stereo not shown) [TCMDC-125137], the “% Inhibition” value is recorded as 27.67%.

Turning to `c1cc2nc(CCCCc3nc4ccc(C5=N[C@H]6CCCC[C@H]6N5)cc4[nH]3)[nH]c2cc1C1=N[C@H]2CCCC[C@H]2N1` [TCMDC-137233], the “% Inhibition” value is reported as 16.03%. Still for that read-out and setting: the value for `O=C(NC1CCN(Cc2ccccc2O)C1)c1ccc(Cl)c(Cl)c1` (stereo not drawn) [TCMDC-141737] was 3.103%. The same measure, in the same setting: as for `CC(C)c1ccc(NC(=O)c2cccc(CN3CCCN(Cc4cccc(O)c4)CC3)c2)cc1` [TCMDC-135976], the figure is -1.635%; as for `COc1ccc(C2CCN(CCN3CCC(NC(=O)c4cccc(-c5ccncc5)c4)CC3)CC2)c(OC)c1` [TCMDC-135431], -2.358%; as for `COc1cc2c(cc1OCCN1CCC(N3CCCCC3)CC1)N(C(=O)/C=C/c1ccccc1OC(F)(F)F)CC2` [TCMDC-141018], 57.17%. Same read-out and setting: as for `Cc1cc(Nc2cccc(Cl)c2)nc2ccc(NC(=O)c3ccc(=O)[nH]c3)cc12` [TCMDC-125285], the figure is -92.28%; as for `Cc1noc(-c2cccs2)c1C(=O)NCCc1cccc(Cl)c1` [TCMDC-124801], 0.8455%. As for `COc1cc(CNc2ccc(N3CCCC3)cc2)cc(Cl)c1OC` [TCMDC-124518], the “% Inhibition” value was found to be 100.8%. With `CC(C)(C)c1ccc(C(=O)Nc2cccc(Nc3c(C(=O)NCc4cccc(C(F)(F)F)c4)cnc4c(O)cccc34)c2)cc1.O=C(O)C(F)(F)F` [TCMDC-139610], the “% Inhibition” value was 57.39%. On to `COc1cc(NC(=O)c2sc(-c3ccc(Cl)cc3)cc2Cl)ccc1OCCN1CCCC1` [TCMDC-135556], for which the “% Inhibition” value is -58.99%. The same measure, in the same setting: as for `Cc1cccc2nc(-c3ccc(-c4cccc(C(=O)NCCc5cn(C)cn5)c4)s3)[nH]c12` [TCMDC-132498], the figure is -19.19%; as for `Cc1cc(S(=O)(=O)N2CCCCC(c3ccc(C(F)(F)F)cc3)=N2)c(Cl)cc1Cl` [TCMDC-134540], -43.69%. Take `CCN(CC)CCNC(=O)/C(=C/C=C/c1cc2cc(Cl)c(Cl)cc2[nH]1)OC` [TCMDC-139013]: the “% Inhibition” value is on record as -18.02%. `COc1cc(Nc2nccc(N3CCC(NS(=O)(=O)c4ccc(NC(C)=O)cc4)CC3)n2)cc(OC)c1OC` [TCMDC-133634]: the “% Inhibition” value is recorded as -31.03%. The same measure, in the same setting: as for `O=C(/C=C/c1ccc(Cl)c(Cl)c1)NCCCCCN1CCC(NC(=O)Nc2ccc(Cl)cc2Cl)CC1` [TCMDC-135729], the figure is -21.32%. On the same count and under the same terms, as for `COc1ccc2ncc(F)c([C@H](O)CN3CCC(NCc4ccc5c(c4)NC(=O)CS5)CC3)c2c1` [TCMDC-135827], the figure is 14.82%; as for `Cc1cc(N(CCN2CCCCC2)CCN2CCCCC2)nc(Nc2ccc(Cl)cc2)n1` [TCMDC-138002], 37.36%; as for `CC(Nc1ccc2c(c1)CCC2)C(=O)Nc1cc(C(F)(F)F)ccc1N1CCOCC1` (stereo not shown) [TCMDC-124858], 33.49%.

As to `CC(C)(C)OC(=O)/C=C(\C(=O)OCc1ccc([N+](=O)[O-])cc1)c1csc(NC(c2ccccc2)(c2ccccc2)c2ccccc2)n1` [TCMDC-131971], the “% Inhibition” value was 65.48%. Same read-out and setting: as for `CNC(=O)CSc1nnc(-c2ccc(C)cc2)c(-c2ccc(C)cc2)n1` [TCMDC-123901], the figure is 5.321%.

`COc1ccccc1CCNc1nc(C)cc(N[C@@H](Cc2ccccc2)C(=O)NCCCOC(C)C)n1` [TCMDC-134861]: the “% Inhibition” value came to 55.12%. On the same count and under the same terms, as for `COc1ccc2nc3cc(Cl)ccc3c(NCCN(C)C)c2c1` [TCMDC-139093], the figure is 54.53%; as for `CNC(=O)c1ccccc1Nc1nc(Nc2ccc(N3CCN(C)CC3)nc2)ncc1C` [TCMDC-134123], 57.48%; as for `CC(C)CNCc1cccc(-c2cccc(CN(C(=O)Nc3ccccc3)C3CCN(Cc4ccccc4)CC3)c2)c1` [TCMDC-140584], 53.9%. The same measure, in the same setting: as for `CC(=O)Nc1ccc(C#Cc2ccc(-c3c(C)[nH]c(C)c(Cl)c3=O)cc2)cc1` [TCMDC-135653], the figure is 34.03%.

Take `COc1ccc2nccc([C@@H](O)CN3CCC(NC(=O)c4ccc(-c5ccc(C#N)cc5)cc4)CC3)c2c1` [TCMDC-141001]: the “% Inhibition” value is reported as 7.804%. Same read-out and setting: the value for `O=C(Nc1cccc(CN2CCCN(Cc3ccc(O)cc3)CC2)c1)c1ccc(Br)cc1` [TCMDC-141883] was 15.8%; that for `CC[C@H]1CN2CC[C@@H]1C[C@H]2[C@H](O)c1cc(N2CCC(C(N)=O)CC2)nc2ccc(OC)cc12` [TCMDC-141441] was -22.84%. The same measure, in the same setting: the value for `CCOc1ccccc1N1CCN(CCCNC(=O)/C(=C/C=C/c2cc3cc(Cl)c(Cl)cc3[nH]2)OC)CC1` [TCMDC-139176] was 6.847%; that for `CCN(CC)Cc1cc(Nc2ccnc3cc(Cl)ccc23)ccc1O` [TCMDC-123932] was -15.23%; that for `COCc1cc(C)nc2sc(C(=O)Nc3cc(C(C)(C)C)ccc3O)c(N)c12` [TCMDC-125131] was 1.168%.

As for `Cc1ccc(NC(=O)NC2CCN(CCCCCNC(=O)C3CC3c3ccc(Cl)c(Cl)c3)CC2)cc1` (stereo not shown) [TCMDC-136247], the “% Inhibition” value came out at -44.45%. Same read-out and setting: the value for `CC(C)=C(C(=O)OCc1ccccc1)N1C(=O)[C@@H](NC(c2ccccc2)(c2ccccc2)c2ccccc2)[C@H]1[S+]([O-])CC(=O)OC(C)(C)C` (stereo partly shown) [TCMDC-139078] was -23.33%; that for `CCOC(=O)c1ccc(NC(=O)N(Cc2ccc(-c3cccc(CN4CCNCC4)c3)cc2)C2CCN(Cc3ccccc3)CC2)cc1` [TCMDC-139636] was 111.5%. As for `O=C(NCC(c1ccc(C(F)(F)F)cc1)N1CCCC1)c1cc(-c2ccncc2)c(-c2cccc(O)c2)o1` (stereo not shown) [TCMDC-135665], the “% Inhibition” value is reported as 33.87%. Consider `O=C(N[C@H]1CCN(Cc2ccc(OCCCN3CCCCC3)cc2)C1)c1cc(Cl)cc(Cl)c1` [TCMDC-141774], for which the “% Inhibition” value worked out at 21.94%.

For `CSC1=NC(=Nc2c(C)cccc2C)C2(CCCCC2)N1c1ccccc1Cl` [TCMDC-124143], the “% Inhibition” value is reported as 13.06%.

As for `CN1CCCN(Cc2ccc(-c3ccc(NS(=O)(=O)c4cccc5cccnc45)cc3)cc2)CC1` [TCMDC-136478], the “% Inhibition” value came to 98.81%. Still for that read-out and setting: as for `CCOc1cc2c(cc1S(=O)(=O)c1ccc(COc3ccc(C(F)(F)F)cc3)cc1)CCN(C)CC2` [TCMDC-134264], the figure is 39.44%; as for `O=C(C=Cc1ccc(Cl)c(Cl)c1)NCCCCCN1CCC(CCCNC(=O)c2ccc3c(c2)OCO3)CC1` [TCMDC-139574], 21.18%. On the same count and under the same terms, as for `COc1ccc(OC)c(-c2ccc(O)c(CNCC(C)c3ccccc3)c2)c1` (stereo not drawn) [TCMDC-124647], the figure is 7.623%; as for `O=[N+]([O-])c1cccc(CNC2CCN(Cc3ccc(Cl)c(Cl)c3)CC2)c1` [TCMDC-141200], 48.14%. On the same count and under the same terms, the value for `CCCc1cc(=O)oc2cc(OC)c(C(=O)CC(C)C)c(OC)c12` [TCMDC-138262] was -48.84%; that for `CCc1c(CCNCC/C=C/CCNCCc2ccc(OC)c(OC)c2CC)ccc(OC)c1OC` [TCMDC-132062] was 100.4%. As for `Cc1ccc(Nc2cc(C)nn2-c2nc(C)cc(=O)[nH]2)cc1` [TCMDC-123713], the “% Inhibition” value was 62.43%. Still for that read-out and setting: as for `N#Cc1ccc2c(c1)CCN(CCC1CCC(NC(=O)c3cc4ccc(Cl)cc4[nH]3)CC1)C2` (stereo not drawn) [TCMDC-139194], the figure is -33.95%; as for `Cc1noc(C)c1-c1cccc(CNCc2ccc(-c3cccc(-c4nc5cc(F)ccc5[nH]4)c3)cc2)c1.O=C(O)C(F)(F)F` [TCMDC-133060], 13.66%. Still for that read-out and setting: the value for `O=C(Nc1ccc(-c2cccc(-c3nc4ccc(F)cc4[nH]3)c2)cc1)Nc1ccsc1` [TCMDC-133218] was -7.279%. On the same count and under the same terms, the value for `CCc1c[nH]c2c(N(c3ccccc3)S(C)(=O)=O)cc(C(=O)N[C@@H](Cc3ccccc3)[C@H](O)CNCc3cccc(C(F)(F)F)c3)cc12` [TCMDC-135318] was 91.8%.

For the compound `N#CCCN1CCN(Cc2cccc(-c3ccc(-c4nc5ccccc5[nH]4)s3)c2)CC1.O=C(O)C(F)(F)F` [TCMDC-133871], the “% Inhibition” value came out at -9.564%. Consider `O=C(NCCCCN1CCC(c2ccc3c(c2OCCCO)CCCC3)CC1)c1ccc(-c2ccc(C(F)(F)F)cc2)cc1` [TCMDC-138743], for which the “% Inhibition” value worked out at 141.9%. Still for that read-out and setting: the value for `CC(=O)Oc1c(C(=O)C2CCC(C(C)(C)C)CC2)c(OC(C)=O)c2ccccc2c1OC(C)=O` (stereo not shown) [TCMDC-138179] was 0.9625%; that for `CCOc1cc(CC)ccc1C1CCN(CCN2CCC(NC(=O)c3ccc(-c4ccc(C#N)cc4)cc3)CC2)CC1` [TCMDC-138829] was 12.51%; that for `CC(=O)c1c(Cc2cccc(C(F)(F)F)c2)c[nH]c1C` [TCMDC-124434] was -10.65%. Still for that read-out and setting: as for `Cc1nc2ccc(Nc3nccc(-c4c(-c5cccc(NC(=O)c6c(F)cccc6F)c5)nn5ccccc45)n3)cc2nc1C` [TCMDC-135906], the figure is -53.2%. On the same count and under the same terms, the value for `CC(C)C(NC(=O)Cc1cccc2ccccc12)C(=O)Nc1cccc(C#N)c1` (stereo not drawn) [TCMDC-125329] was -6.888%.

On to `CC(C)n1ncc2c(C(=O)N3CCCCCC3)cc(-c3ccccc3)nc21` [TCMDC-125259], for which the “% Inhibition” value turned out to be 6.769%.

As to `COc1ccc(Nc2cc(C)nc(Nc3ccc(NC(C)=O)cc3)n2)cc1` [TCMDC-124979], the “% Inhibition” value is recorded as -41.12%. Still for that read-out and setting: as for `O=C(/C=C/c1ccc(Cl)c(Cl)c1)NCCCCCN1CCC(NC(=O)c2cccc(Cl)c2)CC1` [TCMDC-135868], the figure is 49.83%; as for `Cc1cc(C(=O)CN2C(=O)NC3(CCCc4ccccc43)C2=O)c(C)n1Cc1ccco1` (stereo not shown) [TCMDC-124502], 2.781%; as for `CC(CCCCC(=O)Nc1ccc(C(F)(F)F)cc1)NCC(O)c1cccc(Cl)c1` (stereo not shown) [TCMDC-131538], 28.83%. For the compound `Cc1ccc2[nH]c(-c3ccccc3N)cc2c1` [TCMDC-131289], the “% Inhibition” value is -61.86%. Still for that read-out and setting: the value for `O=C(/C=C/c1ccc(C(F)(F)F)cc1)NCCCCCN1CCN(C(=O)Nc2ccc(Cl)c(Cl)c2)CC1` [TCMDC-136094] was -8.361%; that for `Oc1ccc2[nH]cc(C3CCN(CCCCCCCCCN4CCC(c5c[nH]c6ccc(O)cc56)CC4)CC3)c2c1` [TCMDC-139003] was 74.24%. Turning to `S=C(NCCc1ccc(Cl)cc1)NC1CCC(CN2CCC(c3c[nH]c4ccccc34)CC2)CC1` (stereo not shown) [TCMDC-140201], the “% Inhibition” value (% Inhibition) stood at 56.68%. As for `Cc1cccc2[nH]c(-c3cccc(-c4cccc(NC(=O)c5csnn5)c4)c3)nc12` [TCMDC-136904], the “% Inhibition” value is 82.61%. With `S=C(NCCc1ccc(Cl)cc1)NC1CCC(CN2CCC(c3c[nH]c4ccccc34)CC2)CC1` (stereo not shown) [TCMDC-140183], for the setting “% Inhibition”, the “% Inhibition” value came out at 98.47%. As to `CC(=O)Nc1ccc(C(=O)Nc2cccc(-c3cccc(-c4nc5c(C)cccc5[nH]4)c3)c2)cn1` [TCMDC-136830], the “% Inhibition” value was -4.811%. Same read-out and setting: as for `O=C(NCCN1CCOCC1)c1ccc(N2CCC(Oc3ccc4ccccc4c3)CC2)nc1` [TCMDC-134400], the figure is 19.81%.
